# Reference: ChEMBL document CHEMBL2218924, “A broad activity screen in support of a chemogenomic map for kinase signalling research and drug discovery” (Biochem J, 2013)
# Biological target: T1, cAMP-dependent protein kinase catalytic subunit PRKX (Homo sapiens) (UniProt P51817)
# T1 sequence (whole entry): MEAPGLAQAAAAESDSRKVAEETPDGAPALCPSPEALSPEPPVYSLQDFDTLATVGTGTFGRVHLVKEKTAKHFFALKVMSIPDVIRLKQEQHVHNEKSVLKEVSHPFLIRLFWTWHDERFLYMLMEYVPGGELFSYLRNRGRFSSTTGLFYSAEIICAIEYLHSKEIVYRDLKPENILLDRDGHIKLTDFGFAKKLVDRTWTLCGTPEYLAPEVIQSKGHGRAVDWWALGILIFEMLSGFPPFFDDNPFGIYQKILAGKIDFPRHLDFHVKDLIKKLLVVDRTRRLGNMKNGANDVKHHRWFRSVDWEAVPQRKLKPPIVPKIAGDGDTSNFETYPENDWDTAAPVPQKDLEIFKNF
# Conditions: at 1 µM
row,SMILES,residual activity
1,N#Cc1c(NC(=O)c2cccc3ccccc23)sc2c1CCCC2,80%
2,O=S(=O)(NCCNC/C=C/c1ccc(Br)cc1)c1cccc2cnccc12,0%
3,CCN(CC)CCNC(=O)c1c(C)[nH]c(/C=C2\C(=O)Nc3ccc(Cl)cc32)c1C,63%
4,O=C1Nc2ccccc2/C1=C\c1c(Cl)[nH]c2ccccc12,125%
5,N#C/C(=C1/Nc2ccccc2S1)c1ccnc(NCCc2cccnc2)n1,83%
6,COc1ccc(CNC(=O)Nc2ncc([N+](=O)[O-])s2)cc1,55%
7,CN([C@@H](Cc1ccc(OS(=O)(=O)c2cccc3cnccc23)cc1)C(=O)N1CCN(c2ccccc2)CC1)S(=O)(=O)c1cccc2cnccc12,116%
8,Oc1cccc(-c2nc(N3CCOCC3)c3oc4ncccc4c3n2)c1,96%
9,COc1cc2nccc(Oc3ccc(NC(=O)Nc4cc(C)on4)c(Cl)c3)c2cc1OC,97%
10,COc1ccc(COc2ccc(Cc3cnc(N)nc3N)cc2OC)cc1,98%
11,O=S(=O)(c1cccc2cnccc12)N1CCCNCC1,21%
12,CCCCc1c(-c2ccc(OC)cc2)[nH]c2nccnc12,84%
13,O=c1c(-c2ccc(F)cc2)c(-c2ccncc2)[nH]n1-c1ccc(Cl)cc1,78%
14,O=C1NC(=O)C(c2cn(CCCn3ccnc3)c3ccccc23)=C1Nc1ccccc1,80%
15,O=C(c1cc2cc(O)ccc2[nH]1)c1cc2cc(O)ccc2[nH]1,81%
16,NC(=O)c1ccc(-c2nc(-c3ccc4c(c3)OCCO4)c(-c3ccccn3)[nH]2)cc1,82%
17,CN(C)S(=O)(=O)c1ccc2c(c1)/C(=C/c1cc3c([nH]1)CCCC3)C(=O)N2,95%
18,O=C(Nc1nc2ccccc2n1CCN1CCOCC1)c1cccc([N+](=O)[O-])c1,108%
19,Cn1c2ccccc2c2c3c(c4c5ccccc5n(CCC#N)c4c21)CNC3=O,19%

# Biological target: T1, cAMP-dependent protein kinase catalytic subunit PRKX (Homo sapiens)
# Conditions: at 10 µM
row,SMILES,residual activity
1,N#Cc1c(NC(=O)c2cccc3ccccc23)sc2c1CCCC2,84%
2,O=S(=O)(NCCNC/C=C/c1ccc(Br)cc1)c1cccc2cnccc12,0%
3,CCN(CC)CCNC(=O)c1c(C)[nH]c(/C=C2\C(=O)Nc3ccc(Cl)cc32)c1C,37%
4,O=C1Nc2ccccc2/C1=C\c1c(Cl)[nH]c2ccccc12,79%
5,COc1cc2c(cc1OC)-c1n[nH]c(Nc3cccc(F)c3)c1C2,101%
6,N#C/C(=C1/Nc2ccccc2S1)c1ccnc(NCCc2cccnc2)n1,37%
7,CCN1/C(=C/C(C)=O)Sc2ccc(OC)cc21,42%
8,COc1ccc(CNC(=O)Nc2ncc([N+](=O)[O-])s2)cc1,59%
9,CCOc1nc(NC(=O)Cc2cc(OC)ccc2OC)cc(N)c1C#N,55%
10,CN([C@@H](Cc1ccc(OS(=O)(=O)c2cccc3cnccc23)cc1)C(=O)N1CCN(c2ccccc2)CC1)S(=O)(=O)c1cccc2cnccc12,62%
11,Oc1cccc(-c2nc(N3CCOCC3)c3oc4ncccc4c3n2)c1,92%
12,N#C/C(=C\c1ccc(O)c(O)c1)C(=O)NCc1ccccc1,70%
13,O=C(Nc1ccc(Cl)cc1)c1ccccc1NCc1ccncc1,50%
14,COc1cc2nccc(Oc3ccc(NC(=O)Nc4cc(C)on4)c(Cl)c3)c2cc1OC,59%
15,O=S(=O)(c1cccc2cnccc12)N1CCCNCC1,2%
16,CCCCc1c(-c2ccc(OC)cc2)[nH]c2nccnc12,101%
17,O=c1c(-c2ccc(F)cc2)c(-c2ccncc2)[nH]n1-c1ccc(Cl)cc1,71%
18,O=C1NC(=O)C(c2cn(CCCn3ccnc3)c3ccccc23)=C1Nc1ccccc1,58%
19,O=C(c1cc2cc(O)ccc2[nH]1)c1cc2cc(O)ccc2[nH]1,34%
20,NC(=O)c1ccc(-c2nc(-c3ccc4c(c3)OCCO4)c(-c3ccccn3)[nH]2)cc1,86%
21,CN(C)S(=O)(=O)c1ccc2c(c1)/C(=C/c1cc3c([nH]1)CCCC3)C(=O)N2,91%
22,O=C(Nc1nc2ccccc2n1CCN1CCOCC1)c1cccc([N+](=O)[O-])c1,86%
23,COc1ccc2c(c1)c(C1=C(c3c[nH]c4ccccc34)C(=O)NC1=O)cn2CCCN(C)C,79%
24,Cn1c2ccccc2c2c3c(c4c5ccccc5n(CCC#N)c4c21)CNC3=O,20%

# Biological target: Protein-tyrosine kinase 2-beta (Homo sapiens) (UniProt Q14289)
# Sequence (Q14289 whole entry, looked up): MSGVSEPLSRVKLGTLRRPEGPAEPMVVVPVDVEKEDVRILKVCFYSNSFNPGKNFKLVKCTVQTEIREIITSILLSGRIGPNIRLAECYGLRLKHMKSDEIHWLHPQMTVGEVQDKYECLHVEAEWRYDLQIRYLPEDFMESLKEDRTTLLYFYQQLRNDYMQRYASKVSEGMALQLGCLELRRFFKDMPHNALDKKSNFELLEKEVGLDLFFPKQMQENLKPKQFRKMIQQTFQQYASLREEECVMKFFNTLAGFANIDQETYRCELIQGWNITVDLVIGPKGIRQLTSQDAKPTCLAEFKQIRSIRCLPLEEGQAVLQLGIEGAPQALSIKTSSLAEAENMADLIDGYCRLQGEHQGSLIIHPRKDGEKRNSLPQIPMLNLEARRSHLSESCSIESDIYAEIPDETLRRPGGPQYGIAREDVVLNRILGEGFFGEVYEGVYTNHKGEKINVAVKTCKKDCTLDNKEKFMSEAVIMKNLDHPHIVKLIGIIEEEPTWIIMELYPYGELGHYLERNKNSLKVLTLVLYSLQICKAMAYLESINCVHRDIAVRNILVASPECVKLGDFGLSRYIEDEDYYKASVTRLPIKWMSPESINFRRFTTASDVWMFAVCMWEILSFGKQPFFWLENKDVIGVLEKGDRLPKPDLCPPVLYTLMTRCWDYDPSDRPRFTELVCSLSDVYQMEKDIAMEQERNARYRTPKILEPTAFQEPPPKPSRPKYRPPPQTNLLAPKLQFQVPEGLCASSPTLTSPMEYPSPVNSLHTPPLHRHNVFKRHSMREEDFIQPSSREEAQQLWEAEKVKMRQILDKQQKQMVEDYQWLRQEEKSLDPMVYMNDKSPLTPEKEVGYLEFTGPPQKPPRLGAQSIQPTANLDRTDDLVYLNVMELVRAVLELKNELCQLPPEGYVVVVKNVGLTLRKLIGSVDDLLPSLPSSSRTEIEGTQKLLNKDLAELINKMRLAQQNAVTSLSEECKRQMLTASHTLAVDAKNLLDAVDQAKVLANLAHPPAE
# Conditions: at 1 µM
row,SMILES,residual activity
1,O=C1NC(=O)C(c2cn(CCCO)c3ncccc23)=C1c1cnccn1,100%
2,CCN(CC)CCNC(=O)c1c(C)[nH]c(/C=C2\C(=O)Nc3ccc(Cl)cc32)c1C,15%
3,COc1cc2c(cc1OC)-c1n[nH]c(Nc3cccc(F)c3)c1C2,79%
4,COc1ccc(CNC(=O)Nc2ncc([N+](=O)[O-])s2)cc1,72%
5,O=C1NC(=O)C(c2c[nH]c3ccccc23)=C1c1c[nH]c2ccccc12,97%
6,Oc1cccc(-c2nc(N3CCOCC3)c3oc4ncccc4c3n2)c1,142%
7,N#C/C(=C\c1ccc(O)c(O)c1)C(=O)NCc1ccccc1,146%
8,O=C(Nc1ccc(Cl)cc1)c1ccccc1NCc1ccncc1,128%
9,COc1cc2nccc(Oc3ccc(NC(=O)Nc4cc(C)on4)c(Cl)c3)c2cc1OC,34%
10,Nc1nc(Nc2ccc(S(N)(=O)=O)cc2)nn1C(=O)c1c(F)cccc1F,55%
11,NCCNc1ncc(C(N)=O)c(Nc2cccc(C(F)(F)F)c2)n1,27%
12,CCCCc1c(-c2ccc(OC)cc2)[nH]c2nccnc12,54%
13,O=C1NC(=O)C(c2cn(CCCn3ccnc3)c3ccccc23)=C1Nc1ccccc1,121%
14,O=C(c1cc2cc(O)ccc2[nH]1)c1cc2cc(O)ccc2[nH]1,68%
15,c1ccc(-c2cnc(Nc3ccc(OCCN4CCCC4)cc3)s2)cc1,105%
16,O=c1cc(N2CCOCC2)oc2c(-c3ccccc3)cccc12,127%
17,O=C(Nc1nc2ccccc2n1CCN1CCOCC1)c1cccc([N+](=O)[O-])c1,114%
18,COc1ccc2c(c1)c(C1=C(c3c[nH]c4ccccc34)C(=O)NC1=O)cn2CCCN(C)C,116%
19,Cn1c2ccccc2c2c3c(c4c5ccccc5n(CCC#N)c4c21)CNC3=O,4%
